Each structure is given as a SMILES string. About 14,000 (4.5%) of roughly 310,000 compounds showed an effect of 50% or more. Effects have a minus sign here. What follows is part of a selection rich in strong results, with near analogues and random picks from the rest.
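Also: peak tail current of the secondary pulse compared with the same well before compound.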

The assay deals with human ether-à-go-go-related gene (hERG) potassium channel (human, UniProt Q12809). In words: primary screen, population patch clamp on CHO cells stably expressing hERG; higher = less effect of the substance.
human ether-à-go-go-related gene (hERG) potassium channel, sequence (Q12809 whole entry, looked up): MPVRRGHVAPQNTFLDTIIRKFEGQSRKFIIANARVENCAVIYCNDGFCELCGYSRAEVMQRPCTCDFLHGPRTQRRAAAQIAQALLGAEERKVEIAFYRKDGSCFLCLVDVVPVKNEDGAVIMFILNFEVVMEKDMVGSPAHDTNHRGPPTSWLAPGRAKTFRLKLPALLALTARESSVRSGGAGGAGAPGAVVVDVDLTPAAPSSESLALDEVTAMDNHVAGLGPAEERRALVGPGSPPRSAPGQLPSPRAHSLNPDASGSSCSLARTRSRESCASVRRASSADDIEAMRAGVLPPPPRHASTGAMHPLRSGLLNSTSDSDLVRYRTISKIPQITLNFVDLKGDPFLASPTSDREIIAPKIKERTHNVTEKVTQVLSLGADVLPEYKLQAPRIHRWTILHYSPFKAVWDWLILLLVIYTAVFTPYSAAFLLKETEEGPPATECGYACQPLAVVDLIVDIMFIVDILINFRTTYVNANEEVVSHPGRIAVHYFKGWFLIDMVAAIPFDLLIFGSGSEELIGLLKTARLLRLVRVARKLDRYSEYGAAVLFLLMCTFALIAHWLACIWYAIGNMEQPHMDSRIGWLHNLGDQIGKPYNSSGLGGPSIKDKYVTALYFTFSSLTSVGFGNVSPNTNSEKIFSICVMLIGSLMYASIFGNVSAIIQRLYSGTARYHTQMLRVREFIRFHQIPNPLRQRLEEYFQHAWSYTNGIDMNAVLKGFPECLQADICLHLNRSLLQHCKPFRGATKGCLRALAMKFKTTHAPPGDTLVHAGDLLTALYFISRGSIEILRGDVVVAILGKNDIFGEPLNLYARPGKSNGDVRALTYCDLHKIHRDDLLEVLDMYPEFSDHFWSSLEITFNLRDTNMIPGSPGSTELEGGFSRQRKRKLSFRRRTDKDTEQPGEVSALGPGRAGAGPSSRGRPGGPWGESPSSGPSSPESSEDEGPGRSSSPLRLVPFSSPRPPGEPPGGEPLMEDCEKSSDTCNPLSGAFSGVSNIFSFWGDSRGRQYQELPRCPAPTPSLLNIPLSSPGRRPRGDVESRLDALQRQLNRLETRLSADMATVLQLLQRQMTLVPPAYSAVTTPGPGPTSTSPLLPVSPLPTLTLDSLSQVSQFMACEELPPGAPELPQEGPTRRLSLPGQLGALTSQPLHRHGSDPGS
Turning to `COCC(C)NC(=O)/C(=C/c1ccccc1)c1ccccc1` (stereo not drawn), the “hERG current change (%, negative = inhibition) at 10uM” value was determined as -25%. As for `COc1cc2c(C(=O)N3CCN(c4cccc(Cl)c4)CC3)cn(C)c(=O)c2cc1OC`, the “hERG current change (%, negative = inhibition) at 10uM” value is reported as -53.1%. For `CCOC(=O)c1c(CNCCN(CC)CC)n(C)c2cc(Br)c(OC)cc12.Cl`, the “hERG current change (%, negative = inhibition) at 10uM” value is given as -68.5%.

Take `COC(=O)C[C@](O)(CCCC(C)(C)O)C(=O)O[C@@H]1C(OC)=C[C@]23CCCN2CCc2cc4c(cc2[C@H]13)OCO4`: the “hERG current change (%, negative = inhibition) at 10uM” value was 10.4%. The result for `COc1ccc2c(c1)c(=O)oc1cc(O)ccc12` reads 3.99%; that for `Cc1cccc(C(=O)N2CCC(=O)N(C(COCc3ccc(Cl)cc3)Cc3ccccc3)CC2)c1` (stereo not drawn), -25.7%; that for `CCOC(=O)C1CCCN(Cc2c(C(=O)N3CCOCC3)nc3ccccn23)C1` (stereo not drawn), 8.12%. Under `C/C(=N\NC(=O)c1cc2ccccc2cc1O)c1cc2ccccc2o1` stands 6.05%; under `COc1ccccc1N1CCN(C(=O)C2CCCN(c3ncnc4c3nc3n4CCCCC3)C2)CC1` (stereo not drawn), -12.5%. The result for `COc1ccc(C(=O)COC(=O)c2ccc3c(c2)OCO3)c(OC)c1` reads -16.9%. For the compound `CC(C)NC(=O)COC(=O)c1ccc(Cl)c(S(N)(=O)=O)c1`, the “hERG current change (%, negative = inhibition) at 10uM” value is recorded as 18.6%. Consider `COc1cc(CN2CCN(Cc3cccc(OC)c3OC)CC2)cc(OC)c1`, for which the “hERG current change (%, negative = inhibition) at 10uM” value is -34.2%. Under `Cc1cccc(NC(=O)COc2coc(CN3CCN(c4ccccc4)CC3)cc2=O)c1` stands -7.9%. Under `CCc1ccc(NC(=O)C(=O)NCCN2CCN(S(C)(=O)=O)CC2)cc1` stands 20.5%; under `Cc1cccc(-n2c(C)cc(/C=N/n3cnnc3)c2C)c1`, -0.869%; under `C=CCNC(=O)CN(CCc1ccccc1)S(=O)(=O)c1ccccc1`, -17.6%. As to `N#Cc1nc(COc2ccc(Br)cc2)oc1NCCN1CCOCC1`, the “hERG current change (%, negative = inhibition) at 10uM” value was -56.6%. The result for `O=C1NC(=O)C(CCc2ccncc2)(CCc2ccccn2)C(=O)N1c1ccc(Br)cc1` (stereo not drawn) reads -75.6%; that for `O=c1c(NCCc2ccc(Cl)cc2)c(-c2ccccc2)c1=O`, 5.81%; that for `CCc1ccc(C(=O)NNC(=O)C2CSC3(C)CCC(=O)N23)cc1` (stereo not drawn), -6.99%. In the case of `Cc1ccc(NC(=O)/C(=C\c2ccc([N+](=O)[O-])cc2)NC(=O)c2ccccc2)cc1`, the “hERG current change (%, negative = inhibition) at 10uM” value was determined as -38.6%. Under `O=S(=O)(c1ccc2ccccc2c1)N1CCN=C1SCc1cccnc1` stands -43.9%. The result for `Cc1ncc2c(c1OC(=O)c1ccc([N+](=O)[O-])cc1)COC(C)(C)OC2` reads -65.8%; that for `Cc1ccc(C2=NN(CCC(=O)N3CCC4(CC3)OCCO4)C(=O)CC2)cc1`, -57.5%. Regarding `COc1cc(-c2csc(C)n2)ccc1O`, the “hERG current change (%, negative = inhibition) at 10uM” value is on record as 8.67%. Under `CC(C(=O)Nc1cccnc1)n1cc([N+](=O)[O-])cn1` (stereo not drawn) stands 17.7%. Under `Cc1ccc(OCC(=O)N2CCN(S(=O)(=O)c3ccccc3)CC2)c([N+](=O)[O-])n1` stands -45.8%.

On to `CCOc1ccc2oc(C(=O)NCc3nc4ccccc4[nH]3)c(C)c2c1`, for which the “hERG current change (%, negative = inhibition) at 10uM” value was 10.3%. Under `COc1ccc(N2CCN(C(=O)CN3CCN(C(c4ccccc4)c4ccccc4)CC3)CC2)cc1.Cl` stands -46%; under `CCCCCCCC[n+]1cccc(C(=O)N(CC)CC)c1.[Br-]`, 13%.

For the compound `CN(C/C(O)=C(\C#N)c1ccccc1)C1CCCCC1`, the “hERG current change (%, negative = inhibition) at 10uM” value is -0.409%. The result for `COc1cc(C(=O)NCCC2=CCCCC2)ccc1OC1CCN(C(C)=O)CC1` reads 2.98%.

For `O=S(=O)(NCC(c1cccnc1)N1CCN(c2ccccc2F)CC1)c1cccs1` (stereo not drawn), the “hERG current change (%, negative = inhibition) at 10uM” value is reported as -60.5%. On to `COc1ccnc(Oc2ccc(F)cc2)c1C(=O)N/C=N/OCc1c(Cl)cccc1Cl`, for which the “hERG current change (%, negative = inhibition) at 10uM” value was found to be -5.9%. The result for `C=CCOCCN(CCOCC=C)C1=NS(=O)(=O)c2ccccc21` reads 12.5%; that for `COC(=O)Cn1c2ccc(Cl)cc2c2nc(C)sc21`, 5.43%. Under `Cc1nc(Cc2nnc(SCC(=O)Nc3c(C)cccc3C)o2)cs1` stands 15.1%; under `O=C(NCc1ccc(C(F)(F)F)cc1)C1CC(c2ccccc2[N+](=O)[O-])=NO1` (stereo not drawn), -46.1%. In the case of `Cc1ccc(CNC(=O)c2cccc3c2C(=O)c2ccc(N4CCCCC4)cc2S3(=O)=O)cc1`, the “hERG current change (%, negative = inhibition) at 10uM” value amounted to -6.76%. Take `CCCCCOc1ccc(CSc2ncn[nH]2)cc1`: the “hERG current change (%, negative = inhibition) at 10uM” value was -17.4%. Under `CN(c1ccc(OCC(=O)NCc2cccnc2)cc1)S(=O)(=O)c1ccc(Cl)cc1` stands -58.4%.

Regarding `O=c1c(C=NCc2cccs2)c(O)n(C2CCCCC2)c(=O)n1C1CCCCC1`, the “hERG current change (%, negative = inhibition) at 10uM” value was 8.72%. The result for `CCCCNC(=O)Nc1nnc(SCC(=O)OCC)s1` reads -91.2%.

With `Cc1cc(S(=O)(=O)Nc2ccc(C(=O)NCC(c3ccco3)N3CCCC3)cc2)ccc1F` (stereo not drawn), the “hERG current change (%, negative = inhibition) at 10uM” value is -50.6%. The result for `Cc1nnc(NC(=O)CSc2nc3c(c(=O)n2C)SC(C)C3)s1` (stereo not drawn) reads 4.1%. Under `COc1ccccc1C(=O)NCC(=O)Nc1ccccc1` stands 5.97%; under `Cl.O=C(CN1CCN(c2cccc(C(F)(F)F)c2)CC1)Nc1cccc(C(F)(F)F)c1`, -1.14%; under `O=S(=O)(c1ccccc1F)N1CCN(Cc2cc3c(cc2O)OCO3)CC1`, -11.8%. The result for `CCc1cc(=O)oc2c(C)c(OCC(=O)NCCCn3ccnc3)ccc12` reads -45.9%; that for `CCOc1ccc(NC(=O)C(C)Sc2nccn2C)cc1` (stereo not drawn), 6.78%. Turning to `CCCc1cc(Nc2ccccc2)n2ncnc2n1`, the “hERG current change (%, negative = inhibition) at 10uM” value is given as 2.69%. Regarding `Br.CCCCCCCn1c(=N)n(CC(=O)c2ccco2)c2ccccc21`, the “hERG current change (%, negative = inhibition) at 10uM” value is listed as -70.6%. Under `Cc1ccn(CCNC(=O)C2CCC(=O)N(Cc3ccc(Cl)cc3)C2)n1` (stereo not drawn) stands -3.57%; under `COCCCn1c(=N)c(C(=O)NCc2ccc3c(c2)OCO3)cc2c(=O)n3ccccc3nc21`, -83.5%; under `O=C(c1ccc(Cn2c(=O)[nH]c3ccccc3c2=O)cc1)N1CCN(c2ccccn2)CC1`, 0.196%.

As to `COc1ccc(NC(=O)c2ccc([N+](=O)[O-])o2)cc1`, the “hERG current change (%, negative = inhibition) at 10uM” value is listed as 11.1%.

As for `Cc1cccc(N(Cc2cc3ccccc3[nH]c2=O)C(=O)c2ccco2)c1C`, the “hERG current change (%, negative = inhibition) at 10uM” value is reported as 4.51%. Under `CN(C)C=O.CN(C)c1ccc(/C=C/c2nc3ccccc3c(=O)n2-c2ccc(C(=O)O)cc2)cc1` stands 19.8%. The result for `COC(=O)c1cc2oc3ccccc3c2n1Cc1ccccn1` reads -8.74%. The result for `CC(C)Cn1c(N)c(C(=O)COC(=O)[C@@H]2CCCN2C(=O)c2cccs2)c(=O)n(C)c1=O` reads -8.74%; that for `O=C(Nc1ccnn1C1CCN(Cc2cc3ccccc3[nH]2)CC1)C1CCOC1` (stereo not drawn), -31.5%; that for `COc1cccc(-n2cc(CNC(=O)C3CCC(=O)N(C4CC4)C3)cn2)c1` (stereo not drawn), -11%. For `COC(=O)CSc1nccc(C)n1`, the “hERG current change (%, negative = inhibition) at 10uM” value stood at 14.6%. Under `COc1ccc(NC(=O)C2CCCN2S(=O)(=O)c2cccc3cccnc23)c(OC)c1` (stereo not drawn) stands -6.73%.

Consider `CCOc1cccc2cc(C(=O)NCc3cccnc3)c(=O)oc12`, for which the “hERG current change (%, negative = inhibition) at 10uM” value is given as -1.94%.

On to `Cc1[nH]n(-c2ccccc2)c(=O)c1/C=N/N1C(=O)c2cccc3cccc(c23)C1=O`, for which the “hERG current change (%, negative = inhibition) at 10uM” value is recorded as 3.73%. The result for `CCOC(=O)c1c(C)nc2c(c1-c1ccccc1)C(=O)CC(C)(C)C2` reads -16.8%; that for `Cc1cccc(C(=O)NC(=S)NNC(=O)c2cccs2)c1`, 17.2%. Under `COc1cc2c(c(O)c1OC)C(=O)C(OC)CCC2` (stereo not drawn) stands -3.32%; under `NC(=O)C1CCCN(C(=O)c2ccc(Cl)cc2)C1` (stereo not drawn), 6.59%.

In the case of `O=C(NCc1cccnc1)C1CCN(C(=O)c2ccc(Cl)cc2Cl)CC1`, the “hERG current change (%, negative = inhibition) at 10uM” value is reported as -10.8%. In the case of `O=C(NCC(O)c1ccc([N+](=O)[O-])cc1)c1cccc(S(=O)(=O)N2CCCC2)c1` (stereo not drawn), the “hERG current change (%, negative = inhibition) at 10uM” value is listed as -66.8%. As for `Cc1c(CCOC(=O)CC23CC4CC(CC(C4)C2)C3)sc[n+]1CC(=O)c1ccccc1.[Br-]`, the “hERG current change (%, negative = inhibition) at 10uM” value is on record as -59.4%.

Turning to `O=C(c1ccc(Cl)cc1)c1cnc(Nc2ccccc2Cl)s1`, the “hERG current change (%, negative = inhibition) at 10uM” value was -1.11%. `CC(C(=O)NCc1ccc2c(c1)OCO2)c1ccc([N+](=O)[O-])cc1` (stereo not drawn): the “hERG current change (%, negative = inhibition) at 10uM” value stood at -13.6%. As for `CCOC(=O)c1c(C)n(C)c2ccc(O)c(CN3CCC(C)CC3)c12`, the “hERG current change (%, negative = inhibition) at 10uM” value was -23.2%.

For the compound `Cc1ccc(C(=O)c2cc([N+](=O)[O-])ccc2N2CCOCC2)cc1C`, the “hERG current change (%, negative = inhibition) at 10uM” value is listed as -17%.

`O=C(NCCS(=O)(=O)N1CCN(c2cccc(Cl)c2)CC1)C1CCCC1`: the “hERG current change (%, negative = inhibition) at 10uM” value is given as -79%. Under `COc1ccc(CC(=O)Nc2c3c(nn2-c2cccc(C)c2C)CS(=O)(=O)C3)cc1` stands -24.5%; under `O=C(O)/C=C/C(=O)NNC(=O)c1ccccc1Br`, 2.8%.

As to `N#Cc1nc(-c2ccc(OCc3ccccc3Cl)cc2)oc1NCCCn1ccnc1`, the “hERG current change (%, negative = inhibition) at 10uM” value was -13%. As for `O=C(COc1ccc(Cl)cc1)NC1CCSC1=O` (stereo not drawn), the “hERG current change (%, negative = inhibition) at 10uM” value was -16.8%. Under `Cc1cccc(NC(=O)CN2CCN(C(=O)c3oc4c(Cl)cccc4c3C)CC2)c1C` stands -43.6%; under `COc1cccc(OC)c1C(=O)Nc1ccccc1C(=O)N1CCOCC1`, 5.4%; under `O=C(CSc1c(Cl)cccc1Cl)N1CCC(c2nc3ccccc3s2)CC1`, -0.729%. In the case of `CC(=O)N(c1ccccc1)c1nc(C)cc(C)c1C#N`, the “hERG current change (%, negative = inhibition) at 10uM” value is recorded as 12.1%.

For `COCCNC(=O)c1ccc(-n2c(SCc3cccnc3)nc3ccccc3c2=O)cc1`, the “hERG current change (%, negative = inhibition) at 10uM” value is reported as -8.88%. In the case of `COc1ccccc1NC(=O)c1ccc(NS(=O)(=O)c2ccc(F)c(F)c2F)cc1`, the “hERG current change (%, negative = inhibition) at 10uM” value was -6.5%.

Consider `O=C(/C=C/c1ccccc1)N1CCC(N2CCC(C(=O)N3CCOCC3)CC2)CC1`, for which the “hERG current change (%, negative = inhibition) at 10uM” value is listed as -23.4%. For the compound `COCCNC(=O)C1(C)C=CC2(CCCCC2)N1C(=O)c1ccccc1` (stereo not drawn), the “hERG current change (%, negative = inhibition) at 10uM” value came out at 5.19%.

Source of the values: article PMC4336329 (PLoS ONE, 2015).
